Source: the supplement of paper PMC10646978
± gives the standard deviation.

System: RAW-Dual (murine macrophage reporter line)
Assay: NF-kB reporter (SEAP) activity fold change vs agonist alone; higher = enhanced NF-kB activity
Details: modulator concentration 10 µM; agonist: LPS 0.1 ug/mL
How it was run: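 In 384-well plates holding 50 000 RAW-Dual murine macrophage reporter cells per well, compound at 10 μM final was pre-incubated for 1 hour at 37 °C, after which a PRR agonist was added overnight. Supernatant SEAP read with QUANTI-Blue at 620 nm absorbance reported NF-κB, and Lucia luciferase read with QUANTI-Luc luminescence reported IRF. Fold change values come from dividing each reporter signal by the mean of agonist-only control wells on the same plate, averaged over replicate plates with propagated errors.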

SMILES	NF-kB reporter
Cc1nc(C(=O)NCC(=O)O)c(O)c2ccc(Oc3ccccc3)cc12	1.05 ± 0.39
CCN(CCO)CCCC(C)Nc1ccnc2cc(Cl)ccc12.O=S(=O)(O)O (stereo not given)	0.984 ± 0.08
COc1ccccc1C(=O)Nc1ccc(-c2nc3cc(C)ccc3o2)cc1	0.996 ± 0.051
Cc1c(F)cc(C(=O)NC2CC2)cc1-c1ccc(C(=O)NCC(C)(C)C)cn1	0.994 ± 0.05
CNC(=O)C(=O)Nc1cc(Cl)ccc1C	1 ± 0.078
CC(C)(C)C(=O)NCc1cccnc1-c1cccnc1	1.02 ± 0.1
O=C(NN=Cc1ccc([N+](=O)[O-])s1)c1ccc(Br)cc1	0.858 ± 0.082
Cc1cc(=O)n(CC(=O)N2CCC(c3ccccc3F)S(=O)(=O)CC2)cn1 (stereo not given)	1.07 ± 0.084
Br.Cc1ccc(Sc2ccccc2N2CCNCC2)c(C)c1	0.944 ± 0.11
CCOC(=O)C1=C(C)NC(C)=C(C(=O)OC)C1c1ccc(Cl)cc1 (stereo not given)	0.448 ± 0.035
O=C(Nc1nc2ccc(Cl)cc2s1)c1ccc(Br)s1	0.927 ± 0.072
CC(=O)c1c(C(C)=O)c(C)n(-c2ccccc2N)c1C	0.992 ± 0.1
O=Cc1ccc(OCc2cccc([N+](=O)[O-])c2)c(Br)c1	0.737 ± 0.057
COc1ccccc1N1CCN(CC(O)COc2cccc3ccccc23)CC1 (stereo not given)	1.21 ± 0.2
CC(=O)Nc1ccc(CC(=O)N2C3C=CCC2CC3)cc1 (stereo not given)	1.06 ± 0.059
Cc1occc1C(=O)Nc1ccc([N+](=O)[O-])cc1Cl	0.851 ± 0.066
CC(=O)N1CCN(C(=O)Cn2cnc(-c3ccc(C)cc3)cc2=O)CC1	1.01 ± 0.1
O=C(Oc1ccc(C=Nc2ccc([N+](=O)[O-])cc2)cc1)c1ccccc1	0.967 ± 0.089
NC(=O)NCC(N)C(=O)O (stereo not given)	1.02 ± 0.09
CCCCc1oc2ccccc2c1C(=O)c1cc(I)c(OCCN(CC)CC)c(I)c1.Cl	0.988 ± 0.12

SMILES	NF-kB reporter
CN(C)c1ccc(C=NN2C(=O)c3cccc4cccc(c34)C2=O)cc1	1.1 ± 0.092
COC(=O)C1=CN(CC2CCCO2)C=C(C(=O)OC)C1c1ccccc1OC (stereo not given)	0.849 ± 0.059
CN(C)C1C(O)=C(C(N)=O)C(=O)C2(O)C(O)=C3C(=O)c4c(O)cccc4C(C)(O)C3CC12.Cl (stereo not given)	1 ± 0.053
COc1ccccc1N1CCN(CCCNc2cc(=O)n(C)c(=O)n2C)CC1.Cl	1.08 ± 0.34
O=C(CCCCCN1C(=O)c2cccc3cccc(c23)C1=O)NO	1.43 ± 0.12
O=C(Nc1cc(C(F)(F)F)cc(C(F)(F)F)c1)c1ccco1	1.07 ± 0.061
CO[C@@]1(NC(=O)CSCC#N)C(=O)N2C(C(=O)[O-])=C(CSc3nnnn3C)CS[C@@H]21 [Prestw-700]	1.02 ± 0.088
Cc1nnc(NC(=O)c2cccc([N+](=O)[O-])c2)s1	0.97 ± 0.093
COc1ccc(C2=CC(=Cc3cccc(OC)c3OC)C(=O)O2)c(OC)c1	1.06 ± 0.1
Cc1ccc(NC(=O)CN2C(=O)c3ccccc3C2=O)c(C(=O)O)c1	0.894 ± 0.057
CCC(C)(C)C(=O)O[C@H]1C[C@@H](C)C=C2C=C[C@H](C)[C@H](CC[C@@H]3C[C@@H](O)CC(=O)O3)[C@H]21	1.54 ± 0.13
Cc1ccc(C(=O)NC(=S)Nc2nc(-c3cccc([N+](=O)[O-])c3)cs2)cc1C	0.98 ± 0.16
O=C(NCCN1CCOCC1)c1ccc(Cl)cc1	1.13 ± 0.3
Cl.O=C1NCC2(CCN(CCc3ccccc3)CC2)O1	0.641 ± 0.054
CCCc1nc2ccccc2c(NC(=O)CN2CCOCC2)c1CC.O=C(O)C(=O)O	1.12 ± 0.093
CC(C)(C)c1ccc(C(=O)Nc2nc3ccc([N+](=O)[O-])cc3s2)cc1	1.05 ± 0.072
C1N2CN3CN1CN(C2)C3	1.04 ± 0.054
O=S(=O)(Nc1ccnc2ccccc12)c1ccccc1	0.88 ± 0.066
Cc1cc2c(cc1S(N)(=O)=O)S(=O)(=O)CCC2	1.03 ± 0.085
C[C@H](N[C@@H](CCc1ccccc1)C(=O)O)C(=O)N1CCC[C@H]1C(=O)O.O.O	1.09 ± 0.16
